Measured values published in PubChem BioAssay (NCI).
The panel holds about 79,000 compounds, 15% with a hit somewhere; the sample as a whole holds those more often. Unmarked numbers belong to inactive results. The source made the active and inactive calls. Rule as the data show it: active = growth inhibition above about 70%; inactive = the rest.

Assay: NCI Yeast Anticancer Drug Screen. Data for the wt2 strain (AID 169);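 also: 0% = growth of vehicle-treated yeast cultures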
Conditions: S. cerevisiae wt2 strain growth inhibition, active compounds read high
Experimental: Growth inhibition of yeast strains with defined genetic alterations is measured as a screen for potential anti-cancer activity. Selected strains with alterations in DNA damage repair or cell cycle control were exposed to compounds and growth inhibition was measured relative to vehicle treated controls. The strain used in this assay is wt2

Question: For `O=C(c1cc(=O)c2ccc(O)cc2o1)c1ccc(Cl)cc1Cl`, which growth inhibition (at 1.2 µM) is on record?
Answer: Its growth inhibition is -4%.

Question: What about the growth inhibition (at 3.7 µM) of the same compound?
Answer: The growth inhibition was -4%.

Question: And the growth inhibition (at 11.0 µM)?
Answer: The growth inhibition was 0%.

Question: And the growth inhibition (at 33.0 µM)?
Answer: Its growth inhibition is 68%.

Question: What about the growth inhibition (at 100.0 µM) of the same compound?
Answer: Its growth inhibition is 88% (active).

Question: With `O=C(NO)c1coc2ccccc2c1=O` as the compound, how does the growth inhibition (at 1.2 µM) read?
Answer: The growth inhibition was -2%.

Question: And the growth inhibition (at 3.7 µM)?
Answer: The growth inhibition was -4%.

Question: What about the growth inhibition (at 11.0 µM) of the same compound?
Answer: The growth inhibition was -3%.

Question: And the growth inhibition (at 33.0 µM)?
Answer: Its growth inhibition is -3%.

Question: And the growth inhibition (at 100.0 µM)?
Answer: The growth inhibition was 4%.

Question: Which growth inhibition (at 1.2 µM) does the source give for `CCCC/C=C1\CCC(CN2CCCC2)C1=O` (stereo not given) here?
Answer: The growth inhibition was -33%.

Question: And the growth inhibition (at 3.7 µM)?
Answer: Its growth inhibition is -17%.

Question: What about the growth inhibition (at 11.0 µM) of the same compound?
Answer: The growth inhibition was -3%.

Question: And the growth inhibition (at 33.0 µM)?
Answer: The growth inhibition was 20%.

Question: And the growth inhibition (at 100.0 µM)?
Answer: Its growth inhibition is 74% (active).

Question: What does the source list for `CC(C)C(=O)CC(Sc1ccc(N)cc1)c1ccccc1` (stereo not given)?
Answer: growth inhibition (at 1.2 µM): -2%; growth inhibition (at 3.7 µM): -2%; growth inhibition (at 11.0 µM): 10%; growth inhibition (at 33.0 µM): 47%; growth inhibition (at 100.0 µM): 57%

Question: Which growth inhibition (at 1.2 µM) does the source give for `CC(C)OP(=O)(OC(C)C)/C(Cl)=N/Nc1ccc([N+](=O)[O-])cc1` here?
Answer: Its growth inhibition is 3%.

Question: And the growth inhibition (at 3.7 µM)?
Answer: Its growth inhibition is 5%.

Question: And the growth inhibition (at 11.0 µM)?
Answer: Its growth inhibition is 39%.

Question: And the growth inhibition (at 33.0 µM)?
Answer: Its growth inhibition is 71% (active).

Question: And the growth inhibition (at 100.0 µM)?
Answer: The growth inhibition was 93% (active).

Question: With `O=C1c2ccccc2-c2cc3ccccc3c(=O)n21` as the compound, how does the growth inhibition (at 1.2 µM) read?
Answer: Its growth inhibition is 4%.

Question: And the growth inhibition (at 3.7 µM)?
Answer: Its growth inhibition is 9%.

Question: What about the growth inhibition (at 11.0 µM) of the same compound?
Answer: Its growth inhibition is 31%.

Question: And the growth inhibition (at 33.0 µM)?
Answer: The growth inhibition was 73% (active).

Question: What about the growth inhibition (at 100.0 µM) of the same compound?
Answer: Its growth inhibition is 73% (active).

Question: With `CNC(=O)OCc1c(COC(=O)NC)c(C)n(-c2ccc(Br)cc2)c1C` as the compound, how does the growth inhibition (at 1.2 µM) read?
Answer: The growth inhibition was -28%.

Question: What about the growth inhibition (at 3.7 µM) of the same compound?
Answer: The growth inhibition was -19%.

Question: And the growth inhibition (at 11.0 µM)?
Answer: The growth inhibition was -19%.

Question: What about the growth inhibition (at 33.0 µM) of the same compound?
Answer: Its growth inhibition is -13%.

Question: And the growth inhibition (at 100.0 µM)?
Answer: The growth inhibition was 96% (active).

Question: For `Cc1ccc([N+](=O)[O-])c2c(NCCC[N+](C)(C)[O-])c3ccccc3nc12`, which growth inhibition (at 1.2 µM) is on record?
Answer: The growth inhibition was 0%.

Question: What about the growth inhibition (at 3.7 µM) of the same compound?
Answer: The growth inhibition was -4%.

Question: And the growth inhibition (at 11.0 µM)?
Answer: The growth inhibition was 4%.

Question: What about the growth inhibition (at 33.0 µM) of the same compound?
Answer: Its growth inhibition is 8%.

Question: And the growth inhibition (at 100.0 µM)?
Answer: Its growth inhibition is 10%.
